# Values joined by “and” are separate entries in the source; they are usually repeats but may differ in a detail not shown here. Equal values may be shown once. Results filed as inconclusive are left out. More than one record can exist for a structure, and the calls need not agree. A number with no mark means an inactive call. Active and inactive are the calls of the source. Unless noted, calls come from the whole dose curve; as a rule, active = well fitted curve in the direction sought with a large enough effect; inconclusive = small, poorly fitted or top-dose-only effect, or another doubt; inactive = no such curve, though single readings can be large; an effect the other way counts as inactive or inconclusive.
# What was measured:
# [1] = target: Cellular tumor antigen p53 (Homo sapiens) (UniProt P04637); assay: Primary qHTS for small molecule compounds that upregulate eGFP-tagged delta133p53alpha (in N-terminal) cells. (AID 2060322); conditions: NCI-H358 eGFP-delta133p53alpha fluorescence, 24 h; activation: hits give high values; note: nearly all actives have a fitted effect of over 75% in size; note: potency is the fitted concentration of half-maximal effect;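 for activation: cells pre-induced with doxycycline then dosed without doxycycline; 0% = DMSO vehicle and 100% = reference activator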
# Sequence of Cellular tumor antigen p53 (Homo sapiens) (P04637 whole entry, looked up): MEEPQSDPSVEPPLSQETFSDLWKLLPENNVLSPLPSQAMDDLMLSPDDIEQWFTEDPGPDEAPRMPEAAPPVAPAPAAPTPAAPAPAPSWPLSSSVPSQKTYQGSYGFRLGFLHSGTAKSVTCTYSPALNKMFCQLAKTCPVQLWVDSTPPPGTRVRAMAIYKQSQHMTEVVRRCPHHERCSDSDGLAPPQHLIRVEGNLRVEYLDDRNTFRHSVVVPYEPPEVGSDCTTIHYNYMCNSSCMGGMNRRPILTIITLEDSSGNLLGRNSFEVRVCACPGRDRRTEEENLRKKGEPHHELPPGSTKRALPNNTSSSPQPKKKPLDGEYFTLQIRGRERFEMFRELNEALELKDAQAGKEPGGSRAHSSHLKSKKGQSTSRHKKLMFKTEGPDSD
# Outline: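 NCI-H358 cells pre-induced 24 h with 10 ng/ml doxycycline for eGFP-delta133p53alpha, plated dox-free and exposed 24 h at 37C to titrated compounds. Fixed, Hoechst-stained; gated GFP peak intensity by laser scanning cytometry, normalized to DMSO (0%) and 57.5 uM 5-azacytidine (100%).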
# [2] = target: Aldehyde dehydrogenase, mitochondrial (Homo sapiens) (UniProt P05091); assay: qHTS for Inhibitors of the Aldehyde Dehydrogenase Family (ALDH2) Primary screen (AID 2061308); conditions: ALDH2 enzyme inhibition qHTS, 1536-well; series mostly up to 56 µM;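 note: plate controls were vehicle for no effect and reference inhibitor for full effect; nearly all actives have a fitted effect of over 55% in size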
# [3] = target: Retinaldehyde dehydrogenase 3 (Homo sapiens) (UniProt P47895); assay: qHTS for Inhibitors of the Aldehyde Dehydrogenase Family (ALDH1A3) Primary screen (AID 2061315); conditions: ALDH inhibition qHTS; series mostly up to 56 µM;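 note: plate controls were DMSO vehicle for no effect and reference inhibitor for full effect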
# [4] = BET inhibitor-based combinations targeting novel dependencies in MECOM-rearranged (r) AML: SET-2 cell line (AID 2202231); conditions: SET-2 AML cells viability, CellTiter-Glo luminescence, 48 h; viability: hits give low values, concentration not given here; note: nearly all actives have a fitted effect of over 35% in size; note: potency is the fitted concentration of half-maximal effect;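 for viability: plate controls were DMSO treated cells for no effect and wells without cells for full effect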
# Outline: (§1)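 500 cells/well; 11-pt dose curve; 48 h, standard incubator; CellTiter-Glo luminescence after 15 min RT; DMSO/empty-well normalization; AUC plus Z-AUC (mean-centered within each line).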
# [5] = BET inhibitor-based combinations targeting novel dependencies in MECOM-rearranged (r) AML: OCI-AML3 cell line (AID 2202232); conditions: CellTiter-Glo luminescence, 48 h; Potency: OCI-AML3 viability; series mostly up to 46 µM; note: nearly all actives have a fitted effect of over 35% in size; note: potency is the fitted concentration of half-maximal effect
# Outline: as §1
# [6] = BET inhibitor-based combinations targeting novel dependencies in MECOM-rearranged (r) AML: MV-4-11 cell line (AID 2202233); conditions: MV-4-11 AML viability, CellTiter-Glo luminescence, 48 h; series mostly up to 46 µM; note: nearly all actives have a fitted effect of over 45% in size; note: potency is the fitted concentration of half-maximal effect
# Outline: (§2)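 Cells were plated at 500 per well and exposed to each drug across an 11-point dose range for 48 hr at standard incubator conditions. Viability was read by CellTiter-Glo luminescence, and activity was expressed as AUC and per-cell-line Z-transformed AUC.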
# [7] = BET inhibitor-based combinations targeting novel dependencies in MECOM-rearranged (r) AML: AML-191 cell line (AID 2202236; note: nearly all actives have a fitted effect of over 35% in size; note: potency is the fitted concentration of half-maximal effect); conditions: AML-191 viability, CellTiter-Glo luminescence, 48 h; series mostly up to 46 µM
# Outline: as §1
# [8] = BET inhibitor-based combinations targeting novel dependencies in MECOM-rearranged (r) AML: AML-194 cell line (AID 2202237; note: nearly all actives have a fitted effect of over 40% in size; note: potency is the fitted concentration of half-maximal effect); conditions: AML-194 (MECOM-r AML) viability, CellTiter-Glo, 48 h; series mostly up to 46 µM
# Outline: as §1
# [9] = BET inhibitor-based combinations targeting novel dependencies in MECOM-rearranged (r) AML: HNT-34 cell line (AID 2202234); conditions: HNT-34 AML viability, CellTiter-Glo luminescence, 48 h; series mostly up to 46 µM; note: potency is the fitted concentration of half-maximal effect; nearly all actives have a fitted effect of over 35% in size
# Outline: as §2
# [10] = BET inhibitor-based combinations targeting novel dependencies in MECOM-rearranged (r) AML: UCSD-AML1 cell line (AID 2202235); conditions: UCSD-AML1 AML cells viability, CellTiter-Glo, 48 h; series mostly up to 46 µM; note: nearly all actives have a fitted effect of over 40% in size; note: potency is the fitted concentration of half-maximal effect
# Outline: as §2
# [11] = target: Retinaldehyde dehydrogenase 3 (Homo sapiens) (UniProt P47895); assay: qHTS for Inhibitors of the Aldehyde Dehydrogenase Family (ALDH1A3) Validation screen (AID 2061312); conditions: ALDH1A3 enzyme inhibition qHTS validation, fluorescence; series mostly up to 84.7 µM; note: % is set by controls: 0 for no effect and ±100 for the full control effect; nearly all actives have a fitted effect of over 45% in size
# [12] = target: Cellular tumor antigen p53 (Homo sapiens) (UniProt P04637); assay: Primary qHTS for small molecule compounds that upregulate eGFP-tagged delta133p53alpha (in C-terminal) cells. (AID 2060324); conditions: NCI-H358 delta133p53alpha-eGFP (C-terminal tag), GFP fluorescence imaging, 24 h; series mostly up to 57.5 µM;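 note: 0% = DMSO wells and 100% = 57.5 µM 5-azacytidine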
# Outline: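 Concentration-response screen: compounds titrated onto pre-induced NCI-H358 D133p53a-eGFP cells, incubated one day, fixed with 3.5% PFA. Per-cell GFP peak intensity was gated, then normalized against intraplate controls.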
# [13] = target: Aldehyde dehydrogenase, mitochondrial (Homo sapiens) (UniProt P05091); assay: qHTS for Inhibitors of the Aldehyde Dehydrogenase Family (ALDH2) Validation screens (AID 2061302; active = well fitted inhibition curve with a large enough effect; title and protocol of this record describe different tests;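 note: plate controls were DMSO vehicle for no effect and maximal DPI positive control response for full effect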); conditions: ALDH inhibition qHTS; series mostly up to 42.6 µM
SMILES,Potency [1],activation [1],Potency [2],Potency [3],viability [4] [%],Potency [5],Potency [6],Potency [7],Potency [8],Potency [4],Potency [9],Potency [10],Potency [11],Potency [12],Potency [13]
CC1(O)CC(c2nc(-c3ccc4ccc(-c5ccccc5)nc4c3)c3c(N)nccn23)C1 (configuration not stated),24.3 µM (active),34.8%,inactive,inactive,83.7,inactive,inactive,inactive,inactive,,,,,,
COc1cc(N2CCC(N(C)C)CC2)ccc1Nc1ncc(Cl)c(Nc2ccccc2P(C)(C)=O)n1,2.69 µM (active),-5.31%,inactive,inactive,,7.42 µM (active),,9.34 µM (active),7.42 µM (active),6.61 µM (active),2.63 µM (active),2.63 µM (active),,,
CN(C[C@@H]1COCCO1)S(=O)(=O)Nc1ccc2ccc3ncc(-c4cnn(C)c4)cc3c(=O)c2c1,8.63 µM (active),-1.43%,inactive,inactive,,,0.417 µM (active),,,,3.32 µM (active),5.9 µM (active),inactive,,
COc1ccc(C2CC(c3ccccc3)=NN2c2ccc(S(N)(=O)=O)cc2)cc1 (configuration not stated),21.7 µM (active),-16.2%,inactive,inactive,112,,,inactive,inactive,,,inactive,inactive,,
Cc1nc(N)sc1-c1ccnc(Nc2ccc(N3CCOCC3)cc2)n1,26.9 µM (active),-1.52%,inactive,,,11.8 µM (active),0.186 µM (active),7.42 µM (active),4.17 µM (active),5.25 µM (active),2.35 µM (active),0.833 µM (active),,,
COc1cc(N2CCC(N3CCN(C)CC3)CC2)ccc1Nc1ncc(Cl)c(Nc2ccccc2S(=O)(=O)C(C)C)n1,30.1 µM (active),16.9%,inactive,,,2.63 µM (active),0.468 µM (active),10.5 µM (active),16.6 µM (active),18.6 µM (active),16.6 µM (active),2.95 µM (active),,,
CS(=O)c1ccc(-c2nc(-c3ccc(F)cc3)c(-c3ccncc3)[nH]2)cc1 (configuration not stated),49.8 µM (active),-3.57%,inactive,inactive,,inactive,,inactive,inactive,,,,,,
CCCCOc1c(C(=O)c2c(F)cc(C)cc2F)cnc2n[nH]cc12,3.79 µM (active),10.1%,inactive,inactive,,2.09 µM (active),1.48 µM (active),2.63 µM (active),3.72 µM (active),,2.95 µM (active),2.35 µM (active),,,
Cc1ccc(NC(=O)C2(c3ccc4c(c3)OC(F)(F)O4)CC2)nc1-c1cccc(C(=O)O)c1,0.153 µM (active),-10.5%,inactive,inactive,94.8,inactive,,inactive,inactive,,,inactive,inactive,,
c1ccc2c(CCNc3ccc(Nc4ccncc4)cc3)c[nH]c2c1,30.6 µM (active),-5.73%,inactive,inactive,,1.32 µM (active),0.934 µM (active),10.5 µM (active),3.32 µM (active),10.5 µM (active),2.95 µM (active),3.72 µM (active),inactive,,
N.N.O=C(O)C1(C(=O)O)CCC1.[Pt+2],,-8.5%,,,,,,,,,,,,inactive,inactive
CCCOc1ccc2nc(NC(=O)OC)[nH]c2c1,0.0685 µM (active),62.8%,,,,0.332 µM (active),0.372 µM (active),0.263 µM (active),0.235 µM (active),0.525 µM (active),0.235 µM (active),0.263 µM (active),,,
COc1cccc2c1[C@@H]1CN(CCCCn3c(=O)[nH]c4c(sc5ncc(-c6ccccc6)nc54)c3=O)C[C@@H]1CO2,,-97.6%,,,,,,,,,,,,inactive,
Cc1c(-c2ccc(O)cc2)n(Cc2ccc(OCCN3CCCCCC3)cc2)c2ccc(O)cc12,38.9 µM (active),-20.9%,,,,16.6 µM (active),,,26.3 µM (active),,,inactive,,,
Cc1cc2c(C(C)C)c(O)c(O)c(C=O)c2c(O)c1-c1c(C)cc2c(C(C)C)c(O)c(O)c(C=O)c2c1O,24.6 µM (active),-36.4%,,,,9.34 µM (active),,9.34 µM (active),,9.34 µM (active),,9.34 µM (active),,,
COC(=O)C1=C(C)NC(C)=C(C(=O)OC)C1c1ccccc1[N+](=O)[O-],,-16.4% and -36.9%,,,,,,,,,,,,inactive,

# Source: PubChem BioAssay (NCATS)
